Assay outcomes deposited in PubChem BioAssay by Buhrlage Lab, Dana-Farber Cancer Institute and Novartis Institutes for BioMedical Research (Cambridge, Mass).
OTUD3 inh: blocks human OTUD3 ubiquitin-rhodamine cleavage. Q5T2D3. purified OTUD3, Ub-rhodamine fluorescence, 2 h. inhibition, % at 25 µM. actives 0.7% (n = 47,000). AID 1645858
USP17 inh: inhibitors of human USP17 deubiquitinase | AID 1645855 | inhibition, % at 50 µM | purified USP17, Ub-rhodamine cleavage fluorescence, 3 h | A8MUK1 | actives 6.5% (n = 47,000)
Target sequence (A8MUK1 whole entry, looked up): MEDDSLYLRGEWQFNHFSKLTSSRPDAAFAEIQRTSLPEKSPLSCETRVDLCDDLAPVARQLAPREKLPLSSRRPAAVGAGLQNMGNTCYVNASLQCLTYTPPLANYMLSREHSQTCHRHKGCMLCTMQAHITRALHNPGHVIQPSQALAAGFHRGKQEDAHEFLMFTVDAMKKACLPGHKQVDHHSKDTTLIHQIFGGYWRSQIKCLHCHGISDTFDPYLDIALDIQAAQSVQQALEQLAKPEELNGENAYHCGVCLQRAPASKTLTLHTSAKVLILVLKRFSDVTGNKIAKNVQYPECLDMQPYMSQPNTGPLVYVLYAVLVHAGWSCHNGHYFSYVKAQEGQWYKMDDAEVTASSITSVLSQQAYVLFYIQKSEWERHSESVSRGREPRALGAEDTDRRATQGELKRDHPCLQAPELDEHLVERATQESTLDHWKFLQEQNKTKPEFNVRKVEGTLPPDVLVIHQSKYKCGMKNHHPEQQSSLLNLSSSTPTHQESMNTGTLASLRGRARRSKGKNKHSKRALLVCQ
USP28 block: blocks human USP28 ubiquitin-rhodamine cleavage. actives 3% (n = 47,000). AID 1645857. Q96RU2. purified USP28, Ub-rhodamine cleavage fluorescence, 30 min. inhibition, % at 25 µM
USP30 inh: blocks human USP30 ubiquitin-rhodamine cleavage; purified USP30, Ub-rhodamine cleavage fluorescence; AID 1645860; actives 5.3% (n = 47,000); inhibition, % at 25 µM
Large screens that a line does not name were inactive. Shown are actives, neighbours in structure and some others; about 12% of the full set was active somewhere. No stated cut-off is given here; in the data, active means inhibition above about 30%; inactive means the rest.

O=C(Cn1cnc2cc([N+](=O)[O-])ccc2c1=O)c1c[nH]c2ccccc12	none
Cc1ccc(C(=O)CN2C(=O)c3ccccc3OC(c3ccccc3)C2=O)cc1 (centres undefined)	none
CC(C)Cn1c(=O)[nH]c2c(C(=O)N3CCN(C(C)C)CC3)snc2c1=O	none
CS(=O)(=O)c1cccc(N2CCN(CC3CC3)C2=O)c1	USP28 block 33
CCCn1c(=O)c2nscc2n(CC(=O)NCc2ccc(C)cc2)c1=O	USP17 inh 43, USP30 inh 42
COc1cccc(C2c3[nH]c4ccccc4c3C[C@@H]3C(=O)N(CCCN4CCOCC4)CC(=O)N23)c1 (some centres undefined)	USP30 inh 36.7
C/C(=C\C(=O)OCCCCCCCCC(=O)O)CC1OCC(CC2OC2C(C)C(C)O)C(O)C1O (centres undefined)	none
O=C(C1CCCN(S(=O)(=O)N2CCCCC2)C1)N1CCN(c2ccccc2)CC1 (centres undefined)	none
COc1ccc(-c2noc(-c3nnn(-c4ccccc4Cl)c3C)n2)cc1	none
CCn1c(COc2ccccc2OC)nnc1SCc1ccccc1	none
Cc1cccc(-n2ncc(C(=O)Nc3cccc(F)c3)c2-n2cccc2)c1	USP30 inh 34
COc1ccc(CNC(=O)C2=CC(c3ccccc3OC)=NS(=O)(=O)N2C)cc1	none
O=C(c1nc(-c2cn(CC3CCCO3)cn2)n2ccccc12)N1CCCC1 (centres undefined)	none
COc1ccc(S(=O)(=O)Nc2ccc3nc(NC(C)=O)sc3c2)cc1OC	none
Cc1ccccc1-c1nnc2n1C1(CCCC1)Cc1ccccc1-2	none
Cc1cc(-c2cnc(NCc3cccc(F)c3)nc2[C@@H]2CCCO2)on1	USP28 block 35.1
Cc1nc2ccn(Cc3ccco3)c(=O)c2cc1C(=O)NCc1cccs1	USP28 block 30
Cn1c2ccccc2c(=O)c2c(=O)n(-c3ccccc3)c(-c3ccc(F)cc3)nc21	USP17 inh 43
CCn1c(COc2cccc(C(F)(F)F)c2)nnc1SCc1ccc(Cl)cc1	USP17 inh 36, USP28 block 59, USP30 inh 58
CC1(C)OC(=O)[C@]2(C)C[C@@H](C(=O)Nc3ccc(F)cc3)[C@@]1(C)N2	none (no result: USP28 block, USP30 inh)
CC1(C)CC(NC(=O)c2nc(-c3ccc(F)cc3)no2)CC(C)(C)N1	USP30 inh 33.9
CCOc1ccc(CC(=O)Nc2cc(N3CCCS3(=O)=O)ccc2C)cc1	USP30 inh 43.4
Cc1ccc(NC(=O)c2ccccc2)c(=O)n1CC(=O)N1CCN(c2ccccn2)CC1	none
O=C(Nc1ccc2nc3n(c(=O)c2c1)CCCC3)c1cccc(F)c1	none
O=S1(=O)N=C(SCc2ccc(F)cc2)Nc2ccccc21	none
O=c1[nH]c(=O)c2c(-c3cccc4ccccc34)ccnc2[nH]1	none
Cn1c(CN2CCOCC2)nnc1SCc1ccc(Cl)cc1	USP30 inh 32
CCOc1ccc(CCNC(=O)c2ccc3c(c2)N(CC)C(=O)c2ccccc2S3)cc1OCC	USP28 block 60
O=C(Nc1ccc(OC(F)(F)F)cc1)C1Cc2ccccc2CN1C(=O)c1ccccc1 (centres undefined)	none
Cc1cc(C)cc(NC(=O)c2c(C)oc3nc[nH]c(=O)c23)c1	USP17 inh 33
CC(Oc1c(-c2ccco2)oc2ccccc2c1=O)C(=O)O (centres undefined)	none
COCCCn1cnc2c(-c3ccccc3)cn(CC(=O)NCc3ccccc3)c2c1=O	none
Cc1cc(NCC(=O)Nc2ccc(Cl)cc2)n2nc(-c3cccnc3)nc2n1	USP30 inh 38
CC1(C)CS(=O)(=O)N(c2ccc(C(=O)N3CCN(c4ccccc4F)CC3)cc2)C1=O	none
NC(=O)C1CCN(C(=O)c2nnn(-c3ccccc3)n2)CC1	USP30 inh 34
Cc1cc(-c2cnc(N3CCCC3)nc2[C@H]2CCCO2)on1	none
COc1ccc(NC(=O)c2nnn(-c3cccc(C)c3)c2C)cc1	USP28 block 59
c1ccc2c(c1)oc1c(N3CCCC3)ncnc12	none
O=C(CC1CC1)N1CCC(c2cc(=O)n3[nH]ccc3n2)CC1	none
CC1=C(O)C(=O)C(C2=C(O)C(=O)C(C)=C(O)C2=O)=C(O)C1=O	none
COc1ccc(CCN2Cc3cc4ccccc4nc3OC2=O)cc1	none
CCOc1ccc(-c2nc3c(cnn3-c3ccccc3)c(=O)[nH]2)cc1	USP17 inh 37.2
CC(=O)Nc1cc2cc(-n3cccc3)ccc2oc1=O	USP17 inh 59
